{"source": "the supplement of paper PMC3724861", "note": "This excerpt belongs to a sample that is enriched for hits. How many sequences the whole screen found active is unknown. A number with no mark means an inactive call.", "data": [{"tested_on": "T1, Caupolican (Caup) homeodomain DNA-binding domain", "T1 sequence": "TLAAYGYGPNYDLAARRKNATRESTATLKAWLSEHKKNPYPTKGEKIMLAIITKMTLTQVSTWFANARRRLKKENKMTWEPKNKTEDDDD", "test": "PBM E-score (8-mer, recovered from the published 9-mer minima) (E-score (dimensionless, -0.5 to 0.5)); Drosophila protein; higher = stronger relative binding preference, active = 0.31 or more", "experimental": "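Protein binding microarray (PBM): in vitro transcribed/translated Caupolican (Caup) homeodomain DNA-binding domain (residues 214-303) applied at 100 nM to a universal 8-mer PBM array (Agilent AMADID 015681). The 8-mer enrichment score (E-score, range -0.5 to 0.5) was computed, and each 9-mer score is the minimum E-score of its two constituent 8-mers. The E-score is the same for a 9-mer and its reverse complement; 0.31 is the stated binding threshold.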", "values": [{"sequence": "AGGGCGTC", "PBM E-score": -0.192}, {"sequence": "ACACCACC", "PBM E-score": 0.0972}, {"sequence": "AAGTACGA", "PBM E-score": 0.113}, {"sequence": "CATATCTC", "PBM E-score": 0.0782}, {"sequence": "ATCCCCAC", "PBM E-score": -0.0707}, {"sequence": "TGCGCCCA", "PBM E-score": -0.134}, {"sequence": "ATGAACAG", "PBM E-score": 0.22}, {"sequence": "AGGATGAA", "PBM E-score": -0.102}, {"sequence": "GATGTCGC", "PBM E-score": 0.201}, {"sequence": "CATGTACA", "PBM E-score": "0.469 (active)"}, {"sequence": "TCATGTCA", "PBM E-score": "0.391 (active)"}, {"sequence": "CAAGTTAA", "PBM E-score": 0.137}, {"sequence": "ATCAGTAC", "PBM E-score": 0.201}, {"sequence": "GCCGTCCC", "PBM E-score": -0.25}, {"sequence": "AAATGTAC", "PBM E-score": 0.279}, {"sequence": "ATGACATC", "PBM E-score": "0.333 (active)"}, {"sequence": "CCGCAGAA", "PBM E-score": -0.0611}, {"sequence": "AAAAGCAT", "PBM E-score": 0.1}, {"sequence": "ATTTGACA", "PBM E-score": "0.347 (active)"}, {"sequence": "GCATGCTA", "PBM E-score": 0.0372}, {"sequence": "CCACAGAA", "PBM E-score": -0.00495}, {"sequence": "CGTACAAC", "PBM E-score": "0.31 (active)"}, {"sequence": "GATAGATA", "PBM E-score": 0.08}, {"sequence": "CGTGTATC", "PBM E-score": 0.258}, {"sequence": "GTATGTGA", "PBM E-score": 0.193}, {"sequence": "CGACATTA", "PBM E-score": 0.202}, {"sequence": "ACATACAC", "PBM E-score": "0.352 (active)"}, {"sequence": "ACGAACCT", "PBM E-score": -0.0743}, {"sequence": "ATCCCGAC", "PBM E-score": -0.0204}, {"sequence": "AATGTCTC", "PBM E-score": 0.112}, {"sequence": "AGCCCAGC", "PBM E-score": -0.172}, {"sequence": "GCACATGA", "PBM E-score": 0.182}, {"sequence": "ACGTGTGG", "PBM E-score": 0.0393}, {"sequence": "AGGAAGGA", "PBM E-score": -0.0149}, {"sequence": "GGATAACA", "PBM E-score": 0.238}, {"sequence": "AATACACT", "PBM E-score": 0.192}, {"sequence": "GAACTACC", "PBM E-score": 0.0628}, {"sequence": "AACATCAC", "PBM E-score": 0.267}, {"sequence": "ACTGATCC", "PBM E-score": 0.062}, {"sequence": "GGGTACTA", "PBM E-score": 0.152}, {"sequence": "AAGTGGAC", "PBM E-score": -0.00011}, {"sequence": "AGCGACCA", "PBM E-score": -0.01}, {"sequence": "ACATGGTA", "PBM E-score": "0.418 (active)"}, {"sequence": "CATAGGTA", "PBM E-score": 0.0694}, {"sequence": "GTGTGTAA", "PBM E-score": 0.275}, {"sequence": "TCATGACA", "PBM E-score": "0.313 (active)"}, {"sequence": "AGAGGATA", "PBM E-score": 0.0175}, {"sequence": "CACGTGAA", "PBM E-score": 0.00852}, {"sequence": "ATCCTTCG", "PBM E-score": -0.116}, {"sequence": "GTCGCCAA", "PBM E-score": -0.0201}, {"sequence": "AGTAACAT", "PBM E-score": "0.316 (active)"}, {"sequence": "AGACGTGG", "PBM E-score": -0.0599}, {"sequence": "CGCGTATA", "PBM E-score": -0.0122}, {"sequence": "AATTTTCT", "PBM E-score": 0.0254}, {"sequence": "GCCTGTAA", "PBM E-score": 0.09}, {"sequence": "AGGTACAT", "PBM E-score": "0.389 (active)"}, {"sequence": "CCGTTCTC", "PBM E-score": -0.0675}, {"sequence": "ATATGTAC", "PBM E-score": "0.387 (active)"}, {"sequence": "ACACGATC", "PBM E-score": 0.254}, {"sequence": "CTCTCAGC", "PBM E-score": -0.19}, {"sequence": "CAAGTGGG", "PBM E-score": -0.0243}, {"sequence": "ACAAACAA", "PBM E-score": "0.317 (active)"}, {"sequence": "ATCAACAT", "PBM E-score": "0.371 (active)"}, {"sequence": "ATGTTACC", "PBM E-score": "0.331 (active)"}, {"sequence": "AGCTTCCC", "PBM E-score": -0.188}, {"sequence": "TCGTCAGA", "PBM E-score": -0.0168}, {"sequence": "AGTTCTAT", "PBM E-score": 0.0299}, {"sequence": "AGAGTCAC", "PBM E-score": -0.0337}, {"sequence": "CTGTACCA", "PBM E-score": 0.186}, {"sequence": "GCAACATA", "PBM E-score": 0.204}, {"sequence": "AGACTGCG", "PBM E-score": -0.129}, {"sequence": "AGTGTAAC", "PBM E-score": 0.2}, {"sequence": "CTTTGTAC", "PBM E-score": 0.229}, {"sequence": "AAGAGAAG", "PBM E-score": -0.0176}, {"sequence": "AAGTGTAG", "PBM E-score": 0.17}, {"sequence": "ACAATGTC", "PBM E-score": "0.316 (active)"}, {"sequence": "AGTTATTG", "PBM E-score": 0.11}, {"sequence": "AGACATGA", "PBM E-score": "0.341 (active)"}, {"sequence": "ACACGGAT", "PBM E-score": "0.339 (active)"}, {"sequence": "CCAGCCGG", "PBM E-score": -0.247}, {"sequence": "TAGATGGA", "PBM E-score": 0.0256}, {"sequence": "CATTTGCG", "PBM E-score": 0.00242}, {"sequence": "AAATACAA", "PBM E-score": "0.327 (active)"}, {"sequence": "ACATGTAA", "PBM E-score": "0.468 (active)"}, {"sequence": "GCACAACA", "PBM E-score": 0.211}, {"sequence": "CTGGGCTC", "PBM E-score": -0.186}, {"sequence": "ACAAGTGG", "PBM E-score": 0.205}, {"sequence": "CGTGTAAC", "PBM E-score": "0.321 (active)"}, {"sequence": "ATGAACAA", "PBM E-score": 0.286}, {"sequence": "CCATCCCC", "PBM E-score": -0.241}, {"sequence": "CCCGTGAA", "PBM E-score": -0.0554}, {"sequence": "ACTATTTG", "PBM E-score": 0.153}, {"sequence": "AACGACTG", "PBM E-score": 0.0234}, {"sequence": "CCATGCTA", "PBM E-score": 0.102}, {"sequence": "ATGTTTTA", "PBM E-score": "0.369 (active)"}, {"sequence": "CTTGGGTA", "PBM E-score": -0.0204}, {"sequence": "GTGCTCCA", "PBM E-score": -0.0875}, {"sequence": "AACATAAC", "PBM E-score": "0.318 (active)"}, {"sequence": "GACACGTC", "PBM E-score": 0.225}, {"sequence": "AACTACAA", "PBM E-score": "0.342 (active)"}, {"sequence": "ACACGATG", "PBM E-score": "0.347 (active)"}, {"sequence": "CGCTGAAG", "PBM E-score": -0.19}, {"sequence": "GTAGTTCA", "PBM E-score": 0.136}, {"sequence": "CTGTAGTA", "PBM E-score": "0.348 (active)"}, {"sequence": "TAGACGGA", "PBM E-score": -0.0225}, {"sequence": "GCCTCACC", "PBM E-score": -0.232}, {"sequence": "GACAGCAC", "PBM E-score": 0.0877}, {"sequence": "ATACATCC", "PBM E-score": 0.276}, {"sequence": "ACAATGTA", "PBM E-score": 0.285}, {"sequence": "CACCTACA", "PBM E-score": 0.17}, {"sequence": "ACAAGATC", "PBM E-score": 0.258}, {"sequence": "AACAACTC", "PBM E-score": 0.167}, {"sequence": "CTTGTGCA", "PBM E-score": 0.18}, {"sequence": "GGTGATAA", "PBM E-score": 0.0536}, {"sequence": "ACACGACC", "PBM E-score": 0.215}]}]}
